Measurements as given in PubChem BioAssay AID1259313 (Sanford-Burnham Center for Chemical Genomics, 2017).
Values joined by “and” are separate entries in the source; they are usually repeats but may differ in a detail not shown here. Equal entries are not always repeated. Out of some 340,000 compounds screened, about 8,500 (2.5%) were called active.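 Rule for the calls: active = melting temperature shift of at least 10% of the positive control shift, at one fixed dose; inactive = the rest.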 The list comes from a sample in which actives are over-represented; it also holds similar structures and randomly drawn compounds.

System: Glutamate receptor ionotropic, NMDA 3A (GRIN3A) ligand-binding domain
Experiment: NR3A LBD thermal stabilization by compounds – biophysical, differential scanning fluorimetry, uHTS, primary screen (AID 1259313)
Conditions: at 25 µM, hits give high values, 0% = protein alone, 100% = glycine-bound protein

Compound	Tm shift relative to glycine control
CCOC(=O)c1ccc(NC(=O)c2nc[nH]c2C(=O)NCc2ccccc2)cc1	-1.27% (inactive)
COC(=O)c1ccc(NC(=O)C23CC4CC(C2)CC(n2cnc(Cl)n2)(C4)C3)cc1	-0.61% (inactive)
CC1CN(C(=S)Nc2ccc(S(N)(=O)=O)cc2)CC(C)O1 (configuration not stated)	-1.98% (inactive)
COc1ccc(NC(=O)Nc2ccc3nc(C)c(C)nc3c2)cc1	19% (active)
O=C1c2ccccc2NC(c2ccc(-c3cccc(Cl)c3)o2)N1O (configuration not stated)	-0.47% (inactive)
CCCn1c(C)cc(-c2csc(NC(=O)CCc3nc4ccccc4c(=O)[nH]3)n2)c1C	-0.45% (inactive)
CCOc1cc(/C=N/O)ccc1OCc1ccccc1F	-0.35% (inactive)
O=C(CSCc1ccc([N+](=O)[O-])cc1)Nc1cccc(C(=O)Nc2ccccc2C(=O)O)c1	11.3% (active)
Cc1c(/C=N\NC(=O)c2cc3ccccc3o2)c2ccccc2n1C	2.79% (inactive)
CC(C(=O)Nc1ccccc1-c1ccccc1)N1CCOCC1 (configuration not stated)	-18.3% (inactive)
O=C(c1cc(-c2ccc(Cl)s2)nc2ccccc12)N1CCOCC1	-0.91% (inactive)
CC(C)Oc1ccc(S(=O)(=O)N2CCOCC2)cc1NC(=O)C1CCCC1	2.72% (inactive)
CCOc1ccc2nc(NC(=O)c3cc([N+](=O)[O-])ccc3N3CCOCC3)sc2c1	17% (active)
Cc1cc(C)cc(NC(=O)Cn2cnc3c(nnn3Cc3ccc(F)cc3)c2=O)c1	3.35% (inactive)
O=C(/C=C\NCC(=O)c1ccccc1)c1ccccc1	12.7% (active)
Cc1nc(/N=C(\N)NC(=O)NC2CCCCC2)nc2ccccc12	-0.41% (inactive)
Cc1ccc2c(c1)C(O)(CC(=O)c1cccnc1)C(=O)N2 (configuration not stated)	-0.39% (inactive)
CCOc1ccc2nc(C(=O)N3CCCC(C)C3)sc2c1 (configuration not stated)	3.03% (inactive)
CC(C)CCN1CCN=C1N(C)C	-0.97% (inactive)
COC(=O)c1ccc(COc2cc([N+](=O)[O-])cc3cccnc23)cc1	-1.16% (inactive)
CC(=O)Nc1ccc(NC(=O)c2ccc3c(c2)C(=O)N(c2ccccc2C)C3=O)cc1	-0.29% (inactive)
CCS(=O)(=O)c1ccc(O)c(NC(=O)COc2ccc(Cl)cc2)c1	1.4% (inactive)

Compound	Tm shift relative to glycine control
COc1ccc(CN2CCN(Cc3cn(C)nc3-c3ccccc3)CC2CCO)c(C)c1C (configuration not stated)	-3.71% (inactive)
Cc1cc2[nH]ncc2cc1NC(=S)NC(=O)c1ccccc1	-2.48% (inactive)
COC(=O)CSc1ccc2nnc(CCNS(=O)(=O)c3ccc(C)cc3)n2n1	-0.94% (inactive)
C=CCNC(=O)COC(=O)c1ccccc1C(=O)N(C)C1CCCCC1	-0.25% (inactive)
COc1cc(C(=O)NCC(=O)N2CC=C(c3ccccc3)CC2)cc(OC)c1OC	0.85% (inactive)
CCOc1ccc2nc(Nc3nc4ccc(NC(C)=O)cc4s3)sc2c1	25.2% (active)
COc1cc(OC)c(OC)cc1CN1CCN(C(=O)c2cccc3ccccc23)CC1	-1.19% (inactive)
NC(=O)Nc1ccccc1C(=O)NCCc1ccccc1	-3.04% (inactive)
CCOC(=O)Cc1ncccc1C(=O)Nc1ccc(OC)cc1	-0.6% (inactive)
Cc1ccc(C2(C)NC(=O)N(CC(=O)Nc3ccccc3C(=O)N3CCCCC3)C2=O)cc1 (configuration not stated)	-1.86% (inactive)
COc1ccc(CN2CN(C(C)C)CSC2=S)cc1	1.51% (inactive)
OCCNc1nc2ccccc2n1-c1ncnc2sc3c(c12)CCC3	19.1% (active)
CNc1nc(Nc2ccc(C)c(Cl)c2)nc(N)c1[N+](=O)[O-]	25.8% (active)
Cc1ccc(-c2nnc(-c3ccc(NC(=O)c4cccs4)cc3)o2)cc1	22.2% (active)
Cc1cc(=O)oc2c(C)c(OCC(=O)NCCc3ccc(S(N)(=O)=O)cc3)ccc12	-1.05% (inactive)
CCc1cccc(NC(=O)COC(=O)C2CCN(c3ccc(C(F)(F)F)cn3)CC2)c1	12.6% (active)
O=C(Nc1ccc(N2CCOCC2)cc1)c1ccc(-c2ccccc2[N+](=O)[O-])o1	-2.01% (inactive)
O=C(Nn1cc(C(=O)N2CCN(c3ccccc3F)CC2)c2ccccc2c1=O)c1cnccn1	-1.41% (inactive)
O=C(Nc1ccnn1C1CCN(Cc2cccc(OCCO)c2)CC1)C1CCCC1	0.6% (inactive)
CCn1c(SC)nc(O)c(C(c2ccc(OC)c(O)c2)c2c(O)nc(SC)n(CC)c2=O)c1=O	-1.71% (inactive)
Cc1nn(Cc2ccc(Cl)cc2)c(Cl)c1/C=N/NC(=O)CNc1ccccc1F	16.1% (active)
COc1ccc(-c2ccc(CCC(=O)O)n2NC(=O)c2ccc(C(C)(C)C)cc2)cc1	-1.21% (inactive)

Compound	Tm shift relative to glycine control
COc1cccc(NC(=O)C(Sc2nc3ccccc3c(=O)n2CC(C)C)c2ccccc2)c1 (configuration not stated)	5.55% (inactive)
O=C(CSc1ncn[nH]1)Nc1nc(-c2cccc([N+](=O)[O-])c2)cs1	-2.42% (inactive)
CC(=O)c1cccc(NC(=S)N2CCCC2)c1	2.43% (inactive)
NC(=O)c1ccsc1NC(=O)COC(=O)COc1ccc(C=O)cc1	-1% (inactive)
CCOC(=O)CNC(=O)CSc1nnc(COc2ccc(Cl)cc2)n1CC	-0.34% (inactive)
O=C(/C=C/c1ccc2c(c1)OCCO2)c1ccc(O)cc1	13.4% (active)
COc1cc(/C=N/Nc2nc3ccccc3s2)ccc1O	20.7% (active)
O=C(CC1C(=O)NCCN1CC(c1ccccc1)c1ccccc1)NCC1CCOCC1 (configuration not stated)	3.8% (inactive)
Cc1c(S(=O)(=O)N2CC(C)CC(C)C2)c(=O)n(C)c(=O)n1C (configuration not stated)	11.1% (active)
Cc1ccc2[nH]cc(CCNC(=O)c3ccc([N+](=O)[O-])cc3)c2c1	9.11% (inactive)
CCOc1ccc(Cn2nnc(C(=O)Nc3ccc(OC)cc3OC)c2N)cc1	2.21% (inactive)
C/C(=N\NS(=O)(=O)c1ccccc1)c1c(O)cc(C)oc1=O	5.22% (inactive)
CCn1c(=S)[nH]c2cc(S(=O)(=O)N3CCOCC3)ccc21	2.56% (inactive)
Nc1cc(N)nc(SCC(=O)Nc2cccc(S(=O)(=O)N3CCCCC3)c2)n1	-2.96% (inactive)
Cc1ccc(CC(=O)Nc2ccc(OC(F)F)c(Cl)c2)cc1C	3.08% (inactive)
CCn1c(SCC(=O)NC2CC2)nnc1-c1ccccc1OC	-19.3% (inactive)
NS(=O)(=O)c1ccc(NC(=O)COC(=O)CCc2c[nH]c3ccccc23)cc1	-3.19% (inactive)
NCCN1CCN2C(=O)CN(C(=O)c3ccccc3)CC12 (configuration not stated)	-1.42% (inactive)
O=S(=O)(Nc1n[nH]c(C(F)(F)F)n1)c1ccccc1	-16.9% (inactive)
COC(=O)c1ccc(C2C3=C(Nc4nnnn42)c2ccccc2OC3)cc1 (configuration not stated)	-8.44% (inactive)
C#CCOCCOCCOCCNc1nc(N2CCN(C(=O)[C@H](CCC(=O)O)n3cc(CN)nn3)CC2)nc(N2CCN(C(=O)[C@H](CCC(=O)O)n3cc(CN)nn3)CC2)n1	1.02% (inactive)
Cc1cccc(Nc2nc(NCCO)nc(N3CCCC3)n2)c1	-4.68% (inactive)

Compound	Tm shift relative to glycine control
Cc1ccc2nc(Nc3ccccc3)cc(C)c2c1	30.3% (active)
Cc1csc(NC(=O)CSc2nc(=O)cc(N)n2-c2ccc(F)cc2)n1	-0.09% (inactive)
Cc1n[nH]c(=O)c2c(NC(=O)COC(=O)c3ncc(Cl)c(Cl)c3Cl)oc(C)c12	4.91% (inactive)
COc1ccccc1C(=O)OCC(=O)NCCNC(=O)COC(=O)c1ccccc1OC	-2.11% (inactive)
CCOC(=O)c1sc(=NC(=O)c2ccc(Br)cc2)n(C)c1C	-1.61% (inactive)
Cc1ccc(C)c(S(=O)(=O)N2CCN(CC(=O)Nc3ccc([N+](=O)[O-])cc3)CC2)c1	-7.08% (inactive)
Nc1nnc(SCC(=O)Nc2ccc3nc(SCC(=O)Nc4ccccc4)sc3c2)s1	29.3% (active)
CCC(=O)Nc1sc(C(=O)Nc2ccccc2)c(C)c1C(=O)OC	2.03% (inactive)
Cc1nc2cc(C(F)(F)F)ccc2n1CCNc1nc(-c2cc(Cl)c(N)c(Cl)c2)cs1	-2.53% (inactive)
Cc1cc(C)c2c(c1)c(C)cc1nnc(SCC(=O)NCc3ccco3)n12	9.65% (inactive)
COc1cc([N+](=O)[O-])ccc1NC(=O)COC(=O)CCOc1ccc(C)cc1	2.57% (inactive)
COc1cc(OC)cc(C(=O)N[C@H](C(=O)Nc2nc3ccccc3[nH]2)C(C)C)c1	-1.04% (inactive)
COc1ccc(CN2CCNC(=O)C2CC(=O)N(C)Cc2ccccn2)cc1OC (configuration not stated)	2.19% (inactive)
Oc1[nH]c2ccc(Br)cc2c1N=Nc1nn[nH]n1	4.42% (inactive)
O=C(CSc1ccccc1)Nc1ccc(NC(=O)c2ccco2)cc1	11.8% (active)
CC(=O)c1cc(-c2ccccc2)n(CC(=O)NC2CCCCC2)c1C	0.92% (inactive)
Cc1cccc(NC(=S)N2CCC(C(=O)c3ccc(F)cc3)CC2)c1	-1.17% (inactive)
Cc1nn(Cc2ccc(Cl)cc2)c(Cl)c1/C=N/NC(=O)c1cccnc1	-6.33% (inactive)
CCc1ccc(-c2nn(-c3ccccc3)cc2CSC(=N)N)cc1	-0.35% (inactive)
C#C[C@]1(O)CC[C@H]2[C@@H]3CCC4=CC(=O)CC[C@@H]4[C@H]3CC[C@@]21CC	1.26% (inactive) and -0.79% (inactive)
COc1ccccc1N1CCN(S(=O)(=O)CCNC(=O)c2ccc(OC(C)C)cc2)CC1	0.83% (inactive)
